Screens as filed in PubChem BioAssay.
The full list was thinned out, with hits kept by preference.
mcGAS MS inh: mouse cGAS inhibition by mass spec; Q8C6L5; recombinant mouse cGAS, cGAMP by RapidFire MS; inhibition, % at 12.5 µM; 130,000 compounds, 0.18% hits; AID 1259397;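 active means inhibition of cGAS enzyme activity at or above 60%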;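 further: enzyme stimulated by 45 bp dsDNA with ATP and GTP substrates; cGAMP share of summed cGAMP plus half ATP and half GTP signals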
Target sequence (Q8C6L5 whole entry, looked up): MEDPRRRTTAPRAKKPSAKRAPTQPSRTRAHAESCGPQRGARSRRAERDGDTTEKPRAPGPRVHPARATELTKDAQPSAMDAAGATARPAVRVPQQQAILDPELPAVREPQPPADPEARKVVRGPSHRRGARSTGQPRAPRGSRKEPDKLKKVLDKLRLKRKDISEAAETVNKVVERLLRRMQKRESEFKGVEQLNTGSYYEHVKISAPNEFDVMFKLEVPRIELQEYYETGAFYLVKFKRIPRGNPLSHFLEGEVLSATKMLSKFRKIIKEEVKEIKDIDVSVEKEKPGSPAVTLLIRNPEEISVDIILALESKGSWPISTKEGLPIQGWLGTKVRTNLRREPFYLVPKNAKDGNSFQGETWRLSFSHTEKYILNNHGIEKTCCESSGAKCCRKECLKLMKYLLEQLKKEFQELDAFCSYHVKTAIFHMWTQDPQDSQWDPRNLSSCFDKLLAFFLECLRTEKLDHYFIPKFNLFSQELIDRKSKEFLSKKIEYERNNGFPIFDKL
An asterisk follows results filed as active; ! = not confirmed by another sample.

SMILES	mcGAS MS inh
Cc1oc(C)c(C(=O)Nc2cccc(N3CCCC3=O)c2)c1C	-3
O=c1c2cnn(-c3ccc(F)cc3)c2ncn1Cc1cc(=O)n2ccsc2n1	1
Cc1ccc2c(N)cccc2n1	-4
CC(C)N1C(=O)C(=C(C#N)C(=O)C(C)(C)C)c2ccccc21	-3
CCOC(=O)c1cc(Cl)nc(Cl)c1C	-4
COCC(NC(=O)c1cc(-c2ccccc2)n[nH]1)c1ccnn1C (configuration not stated)	-12
COc1ccc2[nH]c(=O)c(CN3CCCOC(Cn4cccn4)C3)cc2c1 (configuration not stated)	-13
CCN(CC)S(=O)(=O)c1ccc(NNS(=O)(=O)c2ccccc2Cl)nc1	-13
N#CC1COCCN1C(=O)c1cc(-n2cccn2)ccn1 (configuration not stated)	-2
O=C1C2Sc3[nH]c(=O)sc3C(c3ccc(O)cc3)C2C(=O)N1c1ccc(Cl)cc1 (configuration not stated)	0
Cc1cc(C)c(C(=O)O)c(=O)[nH]1	-4
Cc1cc(C)n(CCC(=O)N[C@@H]2C[C@@H]3C[C@H]([C@H]2C)C3(C)C)c(=O)n1	4
COC(=O)CCSc1ccc(S(=O)(=O)N2CCOCC2)cc1[N+](=O)[O-]	-3
CCOC(=O)C1CCN(C(c2ccc(Cl)cc2)C2Sc3nc(C)nn3C2=O)CC1 (configuration not stated)	-9
O=C(CN1c2cccc3cccc(c23)S1(=O)=O)c1c[nH]c2ccccc12	87*
Nc1c2ccccc2nc2ccccc12	78*!
COc1ccc(/C=C2N=C(/C=C/c3cccc(Cl)c3Cl)OC\2=O)cc1	0
Cc1[nH]n(-c2nc3ccccc3s2)c(=O)c1C=NC1CCN(Cc2ccccc2)CC1	-6
C=C(C)CN(CC)C(=O)COc1ccc(OC)cc1	-11
O=c1oc2ccc(O)cc2s1	1
Cc1cccc(NC(=O)c2ccc(S(=O)(=O)Nc3cccc(C(F)(F)F)c3)o2)n1	-3
CN1C(CCl)Nc2cc(Cl)c(S(N)(=O)=O)cc2S1(=O)=O (configuration not stated)	-6
CC1C(c2ccccc2)=[N+]([O-])C(C)(c2ccc(F)cc2)N1O (configuration not stated)	-9
CN(C)Cc1ccc(CNC(=O)Nc2ccc(OC3CCCC3)cc2)cc1	-34
Cc1ccc(C=Cc2sc3ccccc3[n+]2CCCS(=O)(=O)O)cc1	86*
SMILES	mcGAS MS inh
COc1ccc(-c2ccc(/C=C3\SC(=S)NC3=O)o2)c([N+](=O)[O-])c1	65*
COC(=O)c1c(C)[nH]c(C(=O)NCCc2ccco2)c1C	-1
O=C(C1=COCCC1)N1CCN(CCOc2ccc3c(c2)CCC3)CC1	8
CCc1cc(=O)[nH]c2n[nH]c(=S)n12	9
COc1ccc(CNc2ncn[nH]2)cc1OC	-2
COc1ccc(NC(=O)C=Cc2ccco2)cc1S(=O)(=O)N1CCOCC1	5
FC(F)Oc1ccc(-c2cn(-c3ccccc3)c3[n+]2CCCS3)cc1	-14
Cc1ccc(S(=O)(=O)c2nnc(-c3ccccc3)s2)cc1	-3
CC(C#N)OC(=O)c1c(-n2cccc2)sc2c1CCCC2 (configuration not stated)	-5
Cc1cccc2nc(CN3CCc4sccc4C3c3cccs3)cc(=O)n12 (configuration not stated)	-7
CC1(C)Cc2c(cnn2-c2ccc([N+](=O)[O-])cc2)-c2[nH]c3ccccc3c21	76*
COc1ccc(-c2nnc(CN3CCCC3c3cccs3)o2)cc1 (configuration not stated)	-9
CCCCc1cc(=O)[nH]c(-c2ccc(CN3CCN(C(=O)N(C)C)CC3)cc2)n1	10
O=C(O)c1sc(Br)c(I)c1I	78*
COc1ccc(CN(C)CC=C(C)C)cc1	-3
CCN(CC)CCNc1nc2c(F)cccc2s1	-29
CCOC(=O)C1=C(C)NC(=O)C(C#N)C1c1ccc([N+](=O)[O-])cc1 (configuration not stated)	-7
O=C(Nc1cccs1)Nc1nc(CN2CCc3ccccc3C2)cs1	-3
CCOc1c(Cl)cccc1NC(=O)N(C)Cc1nc(C)cs1	-6
Cc1oc2ncn(C)c(=O)c2c1C(=O)Nc1cccc(COCC2CC2)c1	94*
CCN1C(=O)C(=Cc2cc(C)n(CC(F)(F)F)c2C)SC1=S	-11
Cc1[nH]n(-c2nc3ccccc3[nH]2)c(=O)c1C1OC(=O)c2ccccc21 (configuration not stated)	99*
Cc1nc(CCN)cc(N2CCC(N3CCCC3)CC2)n1	-12
CCN1CC(C(=O)Nc2ccccc2C(C)C)CC1=O (configuration not stated)	3
Nc1c2c(nc3ccccc13)CCCC2	-6
SMILES	mcGAS MS inh
COc1cc(/C=N\Nc2ncnc3nc[nH]c23)cc(Br)c1O	3
CCCCCC(C)n1[nH]c(=O)c2c(C)cc(C)nc21 (configuration not stated)	13
C=C(C)CN(CC)C(=O)CN(C)Cc1ccc(Cl)cc1	-5
CC(=O)N1CCCN(c2ccncc2N)CC1	-2
CC(C)(O)CCOc1ccccc1S(=O)(=O)C(F)(F)F	72*
CCCc1nnc2sc(C3CCCN(c4ccccn4)C3)nn12 (configuration not stated)	-21
CCc1cn[nH]c1C1CCCN(C(=O)c2cc3cc(Cl)cc(OC)c3o2)C1 (configuration not stated)	2
CC(C)Cc1cc(-c2nn3c(-c4cccnc4)nnc3s2)n[nH]1	-5
CSCc1ccc(C(=O)N2CCCC(C(=O)c3ccc4ccccc4c3)C2)o1 (configuration not stated)	-4
O[C@@H]1CNCC[C@H]1CNCc1ccccc1-c1ccccc1	-26
C=CCN(Cc1ccc(OC)cc1)C(=O)c1ccc2c(c1)NC(=O)CO2	2
CC(C)c1nc(NC(=O)c2ccc(CNC(=O)C(C)(C)C)cc2)n[nH]1	77*
O=c1ccc(-c2ccncc2)nn1CCCNS(=O)(=O)c1cccs1	-5
COc1cccc(S(=O)(=O)NCC(=O)N2CC(C)OC(C)C2)c1 (configuration not stated)	-9
Cc1nc2c(cc(OS(=O)(=O)c3cccs3)c3ccsc32)s1	62*
CCOC(=O)c1cn(Cc2ccccc2)c2ccccc2c1=O	1
COC(=O)C1=C(C)NC(C)=C(C(=O)OC)C1c1ccccc1[N+](=O)[O-]	73*!
CC1CCCN(Cc2nc3c([nH]2)c(=O)n(C)c(=O)n3C)C1 (configuration not stated)	-1
CN(C)C(=O)C1CCCN1Cn1[nH]c(-c2ccccc2)nc1=S (configuration not stated)	17
CCSc1nnc2c(=O)[nH]c(=O)[nH]c2n1	84*
O=C(O)c1cc(O)c2c(O)c3c(O[C@H]4O[C@H](CO)[C@@H](O)[C@H](O)[C@H]4O)cccc3c(-c3c4cc(C(=O)O)cc(O)c4c(O)c4c(O[C@H]5O[C@H](CO)[C@@H](O)[C@H](O)[C@H]5O)cccc34)c2c1	82*!
CCN(CC)S(=O)(=O)c1ccc2nc(-c3ccc(C#N)cc3)[nH]c2c1	8
COc1cccc2cc(CNC(C)c3ccc(F)c(F)c3)oc12 (configuration not stated)	67*
CCc1nc2c3ccccc3ncn2n1	-8
